The list is not random: actives were taken first. Their share in the collection is about 14%.
LmPK inh: blocks Leishmania mexicana pyruvate kinase activity. Potency, µM (top dose mostly 57.5 µM), most hits filed as inhibitors. 290,000 tested, 0.37% active. AID 1721. purified LmPK, Kinase-Glo ATP luminescence, 1 h
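Kinase-Glo luminescence read after 1 h RT reaction of 0.1 nM LmPK with 0.5 mM PEP and 0.1 mM ADP. Activity scaled between uninhibited and enzyme-free controls.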
CHX counter: counter-screen for Shiga toxin inhibitors: cycloheximide protein synthesis inhibition | cell reporter, cycloheximide protein synthesis inhibition counterscreen | max response, % | 300,000 tested, 12% active | AID 2314; in the data active = max response mostly above about 13%, no sharp cut-off; inactive = mostly below about 14%; note: read at 38.3 µM for the half of the compounds with a filed dose
NS1 function inh: influenza NS1 inhibition. 270,000 tested, 0.4% active. AID 2326. Potency, µM (titrated, usually from 46.1 µM); calls by dose curve; note: actives are rising curves; nearly all actives have a fitted effect of over 50% in size
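A cell-based growth assay was used: compounds that relieve NS1-induced slow growth of budding yeast raise OD600. Assay medium was yeast nitrogen base with ammonium sulphate and -URA supplement, pH 6.0, with 2% galactose.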
FBPA Giardia inh: blocks Giardia fructose-bisphosphate aldolase activity; purified Giardia FBPA; A8B2U2; 290,000 tested, 0.71% active; AID 2451; Potency, µM (highest dose often 59.6 µM), most hits filed as inhibitors; note: nearly all actives have a fitted effect of over 55% in size
Target sequence (A8B2U2 whole entry, looked up): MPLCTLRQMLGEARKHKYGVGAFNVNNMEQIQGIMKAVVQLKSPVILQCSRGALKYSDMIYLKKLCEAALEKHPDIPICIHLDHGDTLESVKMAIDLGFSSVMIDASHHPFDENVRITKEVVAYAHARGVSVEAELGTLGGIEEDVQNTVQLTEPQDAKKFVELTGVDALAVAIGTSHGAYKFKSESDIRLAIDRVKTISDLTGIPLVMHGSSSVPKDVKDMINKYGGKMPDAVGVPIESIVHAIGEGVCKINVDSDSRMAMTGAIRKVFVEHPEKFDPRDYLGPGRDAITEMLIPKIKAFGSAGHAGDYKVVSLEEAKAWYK
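40 nM FBPA preincubated 10 min at RT with compound (up to 57.5 uM final), then substrate plus GAPDH/TPI/NAD/arsenate coupling and diaphorase/resazurin added. Fluorescence read after 20 min at RT, 525/598 nm.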
Shiga inhibitor: Shiga toxin inhibition; Vero cells, Shiga toxin protein synthesis inhibition reporter; 290,000 tested, 9.2% active; AID 2315; inhibition, % at 38.7 µM; in the data active = inhibition mostly above about 28%, no sharp cut-off; inactive = mostly below about 43%
Numbers stand for hits; – = inactive; ? = inconclusive; · = not tested or not shown; + = active, no number; [ ] = dose if it differs, or a comment. Unless noted, calls come from the whole dose curve; as a rule, active = well fitted curve in the direction sought with a large enough effect; inconclusive = small, poorly fitted or top-dose-only effect, or another doubt; inactive = no such curve, though single readings can be large; an effect the other way counts as inactive or inconclusive.

SMILES	LmPK inh	CHX counter	NS1 function inh	FBPA Giardia inh	Shiga inhibitor
COc1ccc(/C(=N/Nc2ncnc3ccccc23)C(=O)O)cc1	–	47	–	?	89
COCCNc1ncnc2ccc(-c3ccccc3OC)cc12	·	·	·	–	·
c1ccc(CSCc2cn3ccsc3n2)cc1	–	38.9	–	–	12.4
CCC(C(=O)Nc1cccnc1Cl)c1ccccc1 (centres undefined)	–	–	–	–	·
CC1CCN(C(=S)Nc2ccc(F)cc2)CC1	–	–	–	–	–
O=C(CCNC(=O)c1ccc([N+](=O)[O-])cc1)Nc1ccc(F)cc1	–	–	–	–	–
O=C(Nc1nccs1)c1cc2sccc2n1Cc1ccc(F)cc1	–	18	–	–	–
O=C(Nc1ccc(CSc2ccccc2)cc1)c1ccccc1	–	–	–	–	–
O=C(NC(=S)Nc1ccccc1)c1ccc(Br)o1	–	36.4	–	–	78.6
O=C(COC(=O)c1ccc2c(c1)OCO2)NCc1ccc2c(c1)OCO2	–	–	–	–	–
CCCS/C(N)=N/N=C/c1ccccc1O	–	38	–	–	50
CN1CCN(c2nc(Nc3ccc(F)cc3)nc(Nc3ccc(F)cc3)n2)CC1	–	–	–	–	–
CN(C)Cc1cc(C(C)(C)C)cc(CNC2CCCCC2)c1O	·	·	–	·	·
CCSc1nnc2ccc(-c3ccc(OC)c(OC)c3)nn12	–	25	–	–	–
Cn1cnc2cc(OC(=O)c3ccccc3)ccc21	–	48	–	–	108
CC(=O)c1ccc(N2CCN(C(=O)c3ccc(OCc4c(C)noc4C)cc3)CC2)cc1	–	–	–	–	–
CCc1ccc(S(=O)(=O)/N=C2/C=C(Sc3ncn[nH]3)C(=O)c3ccccc32)cc1	?	19	–	0.79µM	49
COc1ccc(/C=N/NC(=O)c2ccccc2OCc2ccccc2)c(OC)c1	–	30	–	–	64
Cc1ccc(OCc2nnc(N)s2)cc1	–	27.8	–	–	27.2
Cc1cccc(C(=O)Oc2ccc(/C=N/NC(=O)c3ccc(O)cc3)cc2)c1	–	25	–	–	–
Cc1ccsc1/C=C(/C#N)C(=O)NCc1ccccc1	–	12.4	–	–	–
Cc1cc(C(=O)N2CCN(c3ccc([N+](=O)[O-])cc3)CC2)n[nH]1	–	–	–	–	–
CSc1cccc(NC(=O)c2[nH]c(C)c(C(C)=O)c2C)c1	–	44	–	–	93
COc1ccc(-c2ccc(SCc3cccnc3)nn2)cc1OC	–	19	·	–	–
COC(=O)c1ccc(COc2ccccc2/C=N/NC(=O)c2cccnc2)cc1	–	28	·	–	–
SMILES	LmPK inh	CHX counter	NS1 function inh	FBPA Giardia inh	Shiga inhibitor
COc1ccc(C2CC(c3ccc(Cl)cc3)=NN2C(C)=O)cc1 (centres undefined)	–	34	–	–	30
COC(=O)C(C)Oc1ccc(-c2nccc(-c3cccs3)n2)cc1 (centres undefined)	–	27	–	–	51
Cc1ccccc1OCCCSc1nc2ccccc2[nH]1	–	19	–	–	27
COc1ccc(C(=O)NN)cc1	–	24	–	–	–
CSc1nc(N)nc(SCC(=O)c2ccccc2)c1C#N	–	19	?	–	–
CC(CN(C)C)C(C)(O)Cc1ccc(Cl)cc1 (centres undefined)	·	–	·	–	–
COc1ccccc1CNC(=O)CN1C(=O)c2cccc(N)c2C1=O	–	39.1	–	–	68.4
Cc1ccc2nc(CCc3ccc(N)cc3)[nH]c2c1	–	49.9	?	?	·
O=C(NC(=S)NNC(=O)c1cccs1)c1ccccc1	–	11.5	–	·	–
COC(=O)c1ccc(N2C(=O)c3ccc(OC)c(OC)c3C2=O)cc1	–	–	–	–	–
Cc1nc2ccccc2c(=O)n1CCc1ccc(O)cc1	–	–	–	–	–
COc1ccc(C2=NN(C)C(=NCc3ccccc3)SC2)cc1	–	–	–	–	38
Cc1nc([N+](=O)[O-])cn1CC(=O)c1ccc(OC(F)(F)F)cc1	–	–	–	–	–
O=C(Nc1cccc(-c2cn3cccnc3n2)c1)c1ccc2c(c1)OCO2	–	–	–	–	–
Cn1c(-c2cccs2)nc2ccccc21	–	35	·	–	125
Cc1cc(C)c(C#N)c(OCC(=O)Nc2ccccc2)n1	–	–	–	–	–
CN(C)c1ccc(-c2ccncc2)cc1	–	–	–	–	–
CCOC(=O)/C(C#N)=C/C=C1/C=CC=CN1C	–	27	–	–	–
CSCc1ccc(C(=O)NCCSc2ccc(Br)cc2)cc1	–	55	–	·	103
CC(C)C[C@H](NC(=O)[C@H](C)NC(=O)CNC(=O)[C@H](CCCCN)NC(=O)[C@H](CCCN=C(N)N)NC(=O)[C@H](C)NC(=O)[C@H](Cc1ccccc1)NC(=O)[C@@H](N)CCCN=C(N)N)C(=O)N[C@@H](CCCN=C(N)N)C(=O)N[C@@H](CCC(N)=O)C(=O)N[C@@H](CCCCN)C(=O)N[C@@H](CC(N)=O)C(=O)N[C@H](C(N)=O)C(C)C	·	–	·	–	–
Oc1ccc(-c2[nH]ncc2-c2cnn(-c3ccccc3)c2)c(O)c1	–	–	·	–	–
O=C1CC(=Nc2ccccc2)NN1c1ccccc1	–	14	–	–	–
O=C(N=C1N=C2C=CC(Br)=CN2Cc2ccccc21)c1ccc([N+](=O)[O-])cc1[N+](=O)[O-]	?	40.0	–	–	60.6
CCCCOc1ccccc1C(=O)N(Cc1ccc(C)o1)C1CCS(=O)(=O)C1 (centres undefined)	–	–	–	·	–
CS(=O)(=O)NCc1ccc(C(=O)O)cc1	–	–	·	–	–
SMILES	LmPK inh	CHX counter	NS1 function inh	FBPA Giardia inh	Shiga inhibitor
Cc1ccc(-c2csc(NC(=O)CSc3nc4ccccc4[nH]3)n2)cc1	–	–	–	–	–
CC(=O)Nc1c(N)[nH]c(=O)n(C)c1=O	·	–	·	–	–
O=c1c(-c2ccccc2)nc2cnc(N3CCNCC3)nc2n1C1CC1	·	·	·	–	·
Cc1ccccc1/C=N/N=C1/NC(=O)CCS1	–	40	–	–	92
CCN(CCn1cccn1)C(=O)c1cc(COc2c(F)cccc2F)on1	–	–	–	–	–
Cc1ccc(CN(C(=O)Cn2nnc3ccccc32)C(C(=O)NCc2ccco2)c2ccc(C)o2)cc1 (centres undefined)	–	16	–	–	42
O=C(CSc1ncnc2c1oc1ccccc12)NCc1ccco1	–	30.1	–	–	51.4
CN(C)c1ccc(C=C2C(=O)OC(C)(C)OC2=O)cc1	–	–	·	–	–
CC(C)(C)C(=O)Nc1ccc(C(=O)Nc2cccnc2)cc1	–	42.9	–	–	–
C[C@H]1Cc2c(-c3ccccc3)nc3c(c2CO1)CN(C(=O)c1cccnc1)CC3	–[11.5 µM]	·	·	–[12.9 µM]	·

Source: PubChem (National Center for Advancing Translational Sciences (NCATS))
